ATXN viability: cell viability loss in ATXN counter-screen; S2 cells (HEK-293 line with an ATXN2-luciferase reporter) viability, CellTiter-Fluor protease fluorescence, 24 h; Potency, µM (titrated, usually from 56.7 µM), hits mostly cytotoxic; 0.49% of 400,000 active; AID 651635; further: potency means the concentration at half of the fitted maximal effect; nearly all actives have a fitted effect of over 40% in size
IL1B secr inh: inflammasome signaling inhibition, IL-1 beta readout; activity change, % at 57.5 µM; 4.7% of 360,000 active; THP-1 LPS/ATP IL-1B secretion, AlphaLISA, 16 h; hits give low values; in the data active means activity change below about -50%; inconclusive means mostly about -30% to -49%; further: on the % scale 0 is the no-effect control and ±100 the full control effect
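Secreted IL-1B measured by AlphaLISA bead assay after 16 h compound exposure of THP-1 cells; compounds (final up to 57.5 uM) added 1 h before LPS (250 ng/mL) and ATP (1.25 mM) stimulation; lower signal means less secretion.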
HepG2 tox: counter-screen for TGF-b inhibitors: cytotoxicity in HepG2 cells; 0.76% of 410,000 active; AID 588856; Potency, µM (titrated, usually from 46.1 µM), for inactives: at the top dose activity change, negative = cytotoxicity, hits mostly cytotoxic; HepG2 CAGA-GFP viability, ATP luminescence, 18 h; further: potency means the concentration at half of the fitted maximal effect
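HepG2 CAGA-GFP cells (1000/well, DMEM with 1% FBS) received compound, then TGF-beta at 500 pg/mL final, and were incubated 18 hours at 37 degrees C. Viability was read by CellTiter-Glo luminescence. Media-only wells were set as complete cell-killing and DMSO as no toxicity.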
ATXN2 expr inh: reduces ATXN2 reporter expression in HEK-293 cells; HEK-293 ATXN2-luciferase reporter, luminescence, 24 h; Potency, µM (doses to about 57 µM), inactives show at the highest dose activity change, negative = inhibition, usual class: inhibitors; 0.72% of 360,000 active; AID 1745845; further: potency means the concentration at half of the fitted maximal effect; on the % scale 0 is the no-effect control and ±100 the full control effect; nearly all actives have a fitted effect of over 55% in size
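qHTS (up to 57 uM final) was run with 24 h compound exposure of reporter cells at 37 °C. Each well was multiplexed: SteadyGlo luminescence measured ATXN2-luciferase expression after a fluorogenic Gly-Phe-AFC viability readout (25 uM final).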
TGFb inhibitor: TGF-b pathway inhibition; HepG2 CAGA-GFP TGF-b/SMAD3 reporter, GFP fluorescence, 18 h; TGF-beta stimulated, 500 pg/mL final; Potency, µM (titrated, usually from 46.1 µM), for inactives: at the top dose activity, negative = inhibition, actives largely listed as inhibitors; 1.2% of 410,000 active; further: potency means the concentration at half of the fitted maximal effect; on the % scale 0 is the no-effect control and ±100 the full control effect; nearly all actives have a fitted effect of over 65% in size
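TGF-beta reporter screen: HEPG2 CAGA-GFP, 1% FBS, 500 pg/mL TGF-beta final, 18 h; per-cell GFP summed per well; curves fitted and categorized by class.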
An asterisk follows results filed as active; i = inactive; ? = inconclusive; . = no result shown. Shown are actives, neighbours in structure and some others; about 5.7% of the full set was active somewhere. Unless noted, the call rests on the fitted dose curve; in most records, active means well fitted curve in the direction sought with a large enough effect; inconclusive means small, poorly fitted or top-dose-only effect, or another doubt; inactive means no such curve, though single readings can be large; an effect the other way counts as inactive or inconclusive.

SMILES	ATXN viability	IL1B secr inh	HepG2 tox	ATXN2 expr inh	TGFb inhibitor
O=C1Nc2ccc(Br)cc2/C1=C/C1CC=CCC1 (stereo unspecified)	?	-99*	-29%	?	?
Cc1ccc(C(C(=O)NCC2CCCO2)N(Cc2ccccc2)C(=O)c2ccc(-c3ccccc3)[nH]2)o1 (stereo unspecified)	?	-79*	-7%	-37%	?
Cn1c(=O)c2c(SCC(=O)N3CCc4ccccc43)nc(-c3cccc(F)c3)nc2n(C)c1=O	i	.	4%	3%	-24%
O=C1C(=O)N(C2CCN(S(=O)(=O)c3ccccc3)CC2)CCN1Cc1ccccc1	i	.	-4%	6%	2%
COc1cc(SC#N)ccc1N=Cc1c(C)[nH]n(-c2cccc3ccccc23)c1=O	?	-76*	-2%	-13%	-14%
Cc1ccc(C)c(NC(=O)c2sc(Cl)nc2C)c1	?	-58*	19%	5%	2%
CCOC(=O)c1c(CSc2ccsc2)n(C)c2cc(Br)c(O)c(CN(C)C)c12	i	-53*	10µM*	.	?
c1coc(CNc2nc(N3CCCCC3)nc3ccccc23)c1	?	-58*	-45%	?	10µM*
O=C(c1ccc2[nH]c3c(c2c1)CCCC3)N1CCN(c2ccc(F)cc2)CC1	i	-18	-23%	-8%	?
COCCN1C(=O)c2[nH]nc(-c3ccccc3O)c2C1c1ccc(OCc2ccccc2)c(OC)c1 (stereo unspecified)	.	.	-73%	.	?
Cc1ccccc1CN1C(=O)c2ccccc2S(=O)c2ccc(C(=O)NCc3ccccc3)cc21 (stereo unspecified)	.	.	-20%	.	-3%
O=S(=O)(c1ccccc1)c1nc(-c2ccc(Cl)cc2)oc1NCCCN1CCOCC1	?	-65*	32%	-1%	1%
O=C1SC(SCc2ccccc2)=N/C1=C\c1ccc(C(=O)O)cc1	i	-58*	3%	-21%	-1%
CCCC(=O)NC(c1ccc(OC)cc1)c1c(O)ccc2ccccc12 (stereo unspecified)	i	-58*	-18%	?	-18%
CCc1nc(N2CCN(C(=O)c3ccco3)CC2)c2c3c(sc2n1)CCCC3	?	-20	-20%	-32%	0%
CC(NC(=O)/C(C#N)=C/c1ccc([N+](=O)[O-])o1)c1ccccc1 (stereo unspecified)	?	-105*	-79%	?	?
CNc1ccc(/C=C2\C=Cc3ccccc32)cc1OC	.	.	-11%	.	-3%
C=C1C(=CC=C2CCC[C@]3(C)[C@@H]([C@H](C)CCCC(C)(C)O)CC[C@@H]23)C[C@@H](O)C[C@@H]1O	.	.	.	35%	.
O=C(Nc1ccccc1)C1=C(c2ccccc2)S(=O)(=O)CCS1(=O)=O	8.9µM*	-95*	2.5µM*	5.6µM*	2.5µM*
Cc1ccccc1OCCSc1nc2ccc(NC(=O)c3cccc(F)c3)cc2s1	?	.	-76%	-10%	?
COc1ccc(Nc2nc(Cl)nc(Nc3ccc(OC)cc3)n2)cc1	i	-24	3%	-21%	-12%
O=C(NC1CCCCC1)N1CCN(c2nc(-c3ccccc3)cs2)CC1	?	-64*	-24%	?	?
O=S(=O)(Nc1nc2ccccc2nc1Cl)c1ccc(Cl)cc1	.	27	-43%	-16%	13µM*
Fc1ccc(NC(=S)Nc2ccc(F)c(Cl)c2)cc1Cl	?	-77*	-42%	?	?
CC(C)N(c1ccc(C=O)cc1)C(C)C	.	.	7%	.	0%
SMILES	ATXN viability	IL1B secr inh	HepG2 tox	ATXN2 expr inh	TGFb inhibitor
O=C(CNc1ccc(F)cc1Cl)Nc1cccc(S(=O)(=O)N2CCCCC2)c1	i	?	-37%	1%	?
O=C(CSc1nc(C2CC2)nc2ccccc12)N1CCCCC1	i	-95*	-14%	15%	3%
CC1CCN(C(=O)CSc2c(C(C)C)cnc3c2c(=O)n(C)c(=O)n3C)CC1	.	.	-10%	.	-12%
COc1ccc(C)cc1NC(=O)Nc1cccc(-c2noc(C)n2)c1	i	.	-29%	-29%	-14%
COC(=O)Cc1c(C)c2ccc3c(c2oc1=O)CN(Cc1ccccc1OC)CO3	.	.	0%	-11%	3%
COC(=O)CCC(=O)Nc1sc(C)c(C)c1C(N)=O	i	-5	12%	9%	-14%

High-throughput results (PubChem)
